# Source: the supplement of paper PMC6555819
# Assays:
# Test in all cases: PBM binding z-score (relative to random genomic background probes); higher = stronger binding; sequences stand for … in GC…GCGATTGACAGCGTAGAATGAAGG
# [1] = tested on: FXR:RXRa (NR concentration 270 nM, RXRa partner concentration 90 nM)
# How it was run: (§1)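 Custom Agilent 4×180K protein-binding microarrays carried double-stranded probes, each with a 34-nt variable region. These regions held direct-repeat seeds, single-nucleotide variants, half-site ablations and random human genomic background sequences. Ligand-free nuclear receptor dimers were incubated on the arrays for 1 h, antibodies against each partner (one per run) detected binding, and scanned fluorescence was regression-normalized. Binding z-scores take the random background probes as reference.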
# [2] = tested on: LXRa:RXRa (NR concentration 270 nM, RXRa partner concentration 90 nM)
# How it was run: as §1
# [3] = tested on: LXRa homodimer (NR concentration 270 nM)
# How it was run: as §1
# [4] = tested on: LXRb:RXRa (NR concentration 270 nM, RXRa partner concentration 90 nM)
# How it was run: as §1
# [5] = tested on: LXRb homodimer (NR concentration 270 nM)
# How it was run: as §1
# [6] = tested on: PPARa:RXRa (NR concentration 270 nM, RXRa partner concentration 90 nM)
# How it was run: as §1
# [7] = tested on: PPARg:RXRa (NR concentration 180 nM, RXRa partner concentration 90 nM)
# How it was run: as §1
# [8] = tested on: PPARg:RXRa 270nM:90nM, anti-RXR (NR concentration 270 nM, RXRa partner concentration 90 nM)
# How it was run: as §1
# [9] = tested on: PPARg:RXRa 30nM:10nM, anti-RXR (NR concentration 30 nM, RXRa partner concentration 10 nM)
# How it was run: as §1
# [10] = tested on: PPARg:RXRa 90nM:30nM, anti-RXR (NR concentration 90 nM, RXRa partner concentration 30 nM)
# How it was run: as §1
# [11] = tested on: PPARg:RXRa DBDmut IVT, anti-RXR (DBD mutation: RXRa K156A/R161A, NR concentration 270 nM, RXRa partner concentration 90 nM)
# How it was run: as §1
# [12] = tested on: PPARg:RXRa IVT, anti-PPARg (NR concentration 270 nM, RXRa partner concentration 90 nM)
# How it was run: as §1
# [13] = tested on: PPARg DBDmut:RXRa IVT, anti-PPARg (DBD mutation: PPARg1 K132A/R137A, NR concentration 270 nM, RXRa partner concentration 90 nM)
# How it was run: as §1
# [14] = tested on: PPARg DBDmut IVT, anti-PPARg (DBD mutation: PPARg1 K132A/R137A, NR concentration 270 nM)
# How it was run: as §1
# [15] = tested on: PPARg homodimer (NR concentration 180 nM)
# How it was run: as §1
# [16] = tested on: PXR:RXRa (NR concentration 270 nM, RXRa partner concentration 90 nM)
# How it was run: as §1
# [17] = tested on: PXR homodimer (NR concentration 270 nM)
# How it was run: as §1
# [18] = tested on: RARa:RXR (NR concentration 270 nM, RXRa partner concentration 90 nM)
# How it was run: as §1
# [19] = tested on: RARa homodimer (NR concentration 270 nM)
# How it was run: as §1
# [20] = tested on: RARb:RXRa (NR concentration 270 nM, RXRa partner concentration 90 nM)
# How it was run: as §1
Sequence,PBM binding z-score [1],PBM binding z-score [2],PBM binding z-score [3],PBM binding z-score [4],PBM binding z-score [5],PBM binding z-score [6],PBM binding z-score [7],PBM binding z-score [8],PBM binding z-score [9],PBM binding z-score [10],PBM binding z-score [11],PBM binding z-score [12],PBM binding z-score [13],PBM binding z-score [14],PBM binding z-score [15],PBM binding z-score [16],PBM binding z-score [17],PBM binding z-score [18],PBM binding z-score [19],PBM binding z-score [20]
ATCTCTAGGTAACAAGATCAGTGAAAGAGAGGAC,0.203,0.168,0.348,0.0382,0.596,0.578,1.09,0.835,0.253,0.677,3.03,2.72,1.75,1.21,0.336,0.0521,-0.0922,0.158,1.1,0.327
ATATGTAGGTTAAGGTTCATTCAGGTTGGTTCGC,3.46,3.69,3.61,3.2,0.826,5.83,10.6,9.42,8.81,10.9,7.08,7.48,4.12,3.24,3.29,4.08,5.13,3.48,1.87,2.21
TCATATAGGTAAACAGGCGAAAGTCCGTAAGTTA,0.58,0.715,0.0889,0.816,-0.0877,1.56,1.45,2.91,3.94,3.3,4.24,2.83,0.751,0.916,1.19,0.767,0.508,1.04,0.681,0.356
TATACAGGGGCAAAGGCCAGAGTACGAATGTCGA,0.799,1.07,0.0951,1.34,1.92,2.84,4.54,5.09,3.45,4.92,0.641,2.72,1.72,2.01,1.16,0.577,0.087,0.592,0.364,2.1
CCAACTGGGGCAGAAAGGTTACCATACCATCCGG,0.267,0.782,0.0649,1.12,-0.79,2.53,2.29,2.56,0.915,2.11,3.25,3.34,0.0349,-0.823,0.624,1.1,0.0955,1.98,-0.139,2.03
ACTATTAATTGACTTAGGGCAACCGATACGACGC,0.0871,0.356,1.02,0.353,1.25,0.0941,1.05,0.505,0.559,0.814,0.595,0.509,0.998,1.47,1.74,0.334,1.65,0.245,2.46,0.883
TATACAGGGCCAAAGGCCAGAGTACGAATGTCGA,0.18,0.14,-0.21,-0.197,0.431,1.38,4.12,4.61,2.62,4.32,-0.282,1.6,0.275,-0.0589,0.362,-0.0978,-0.0965,0.479,-0.305,1.53
TTACCAAGGTGAGCTGAGGTCTTTGATCCAACTC,-0.159,0.0694,-0.392,-0.341,-1.02,0.662,-0.133,0.0949,-0.176,-0.0349,0.776,1.72,-0.073,-0.0335,-0.466,2,-0.613,2.56,-0.713,1.17
TCTCGTTGGTCACGGAGGTCACACACGACGGGTA,3.3,3.62,1.88,3.75,1.11,3.85,2.5,3.71,2.93,3.47,1.58,3.31,0.735,1.33,2.82,4.37,0.995,4.41,1.01,4.02
CCTCGGAGGACAGAAGGTCAGTGCTGTCCGCTTT,1.08,1.1,-0.0896,0.672,-0.597,1.49,-0.509,0.452,-0.825,-0.242,-0.0749,-0.108,-0.925,-2,1.55,1.18,-0.686,1.65,-0.0741,3.28
TCTTGTAGACCAAGCAGGTTAAGAAAGCCTGAGT,0.286,0.184,-0.371,-0.086,-0.534,0.881,-0.307,1.12,2.54,1.77,1.69,0.677,-0.0357,-0.21,-0.226,0.504,0.118,0.56,-0.3,0.219
CCTACTGGGCCATCAGGTTATTGATATCAACGTT,0.0751,-0.156,0.178,0.293,-0.502,0.918,1.23,1.98,0.473,1.4,4.67,4.48,0.284,0.0128,0.249,-0.153,-0.0218,-0.124,0.0589,0.589
TCATATAGGTAAAGAGGTGAAAGTCCGTAAGTTA,1.74,1.63,0.378,1.56,-0.0509,3.46,4.38,4.63,4.83,5,4.95,5.26,1.1,0.188,1.78,1.23,0.825,1.76,1,1.65
CCGAGTAGGTTAAGGGGCATTCAGGCAACGGTGA,0.765,0.894,-0.155,1.02,-0.297,3.51,6.06,6.42,4.16,6.65,3.63,4.08,-0.405,-0.995,0.976,0.49,0.0402,1.39,0.293,1.51
